# Reference: PubChem BioAssay (NCI)
# This is part of a sample that, as a whole, favours compounds with a hit. Of some 83,000 tested, about 20% had one in any assay.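 A percent growth of 40 corresponds to 60% growth inhibition; 0 means no net growth; -100 means all cells died. Active threshold: below 10.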 Unmarked numbers belong to inactive results. The source made the active and inactive calls.
# Tested on: M14 melanoma
# Experiment: NCI-60 one-dose screen, 48 h (100 = growth as untreated, 0 = no growth, -100 = all killed)
# Details: 10 µM unless noted
row,SMILES,growth
1,O=C1/C(=C/c2ccc(O)cc2)COc2ccc(-c3ccccc3)cc21,86.6%
2,CC(=O)N1N=C(c2cccc(Nc3ccncc3)c2)CC1c1ccc2c(c1)OCO2 (centres undefined),-69.4% (active)
3,Cc1c2c(cc[n+]1Cc1ccccc1)c1ccc(OCC3CCCCC3)cc1n2CC1CCCCC1,-84.6% (active)
4,CC[N+](CC)(CCCC(C)[N+]1(Cc2ccccc2)C(C)=CC=C1C)Cc1ccccc1 (centres undefined),66.5%
5,CN1C(=O)N(C)[C@H]2NC(NN)=N[C@H]21,100%
6,O=C(Nc1cccc(Cl)c1)Oc1c(Br)c(Br)c(Br)c(Br)c1Br,90.9%
7,NC(=O)c1ncn(C2OC(CO)C(O)C2O)n1 (centres undefined),92.8%
8,COc1cc(/C=C/C(=O)c2c(C)oc3nc[nH]c(=O)c23)ccc1O,99.6%
9,O=[N+]([O-])c1cccc(-c2nc(-c3ccc(Cl)cc3Cl)cn2-c2ccccc2)c1,-71.6% (active)
10,O=C(N/N=C/c1ccc(F)cc1)c1ccccc1Nc1cccc(C(F)(F)F)c1,95%
11,COc1ccc(Cn2nc(-c3cc(OC)c(OC)c(OC)c3)c3c2CCc2cnoc2-3)cc1OC,61.7%
12,Fc1ccc(C2CC(c3cccc(Nc4ccncc4)c3)=NN2c2ccccc2)cc1 (centres undefined),98.8%
13,CCn1cc(C2NC(=O)c3ccccc3N2)c2cccc(C)c21 (centres undefined),8.05% (active)
14,Cc1nc2sc(C(=O)Nc3ccccc3)c(N)c2cc1C(=O)c1ccc(C(F)(F)F)cc1,93.4%
15,CCC1(CC)NC(=O)c2c(c3ccc(Cl)c(Cl)c3n2C)C1C#N (centres undefined),105%
16,O=C(NCCN1CCOCC1)OCc1nc2nc(Cl)nc(N3CCOCC3)c2[nH]1,9.49% (active)
17,CC(C)[N+](C)(CCOC(COc1ccccc1)COc1ccccc1)C(C)C,100%
18,CN1CCN(c2cc(F)c(NC3=C(Cl)C(=O)c4ncccc4C3=O)c(F)c2)CC1,-40.5% (active)
19,COc1ccccc1/C=C1\COc2ccc(-c3ccccc3)cc2C1=O,17.4%
20,CCN1C(=O)/C(=c2\sc3n(c2=O)NC2C(N=3)N(CC)C(=O)N2CC)c2ccccc21 (centres undefined),38%
21,CCCCCCCCCCCCCCCC(=O)OC[C@@]1(O)C[C@@]23CC[C@@H]4C(C)(C)[C@H](O)CC[C@@]4(C)[C@@H]2CC[C@H]1C3,-30.4% (active)
22,COc1ccccc1N1CCN(C(=O)c2ccc3nc(NC(=O)c4ccc(NCCc5ccccc5)c([N+](=O)[O-])c4)sc3c2)CC1,64.4%
23,CCN(CC)CCOC(COc1cc(C)cc(C)c1)COc1cc(C)cc(C)c1,7.46% (active)
24,CC1=CC2(C)/C=C(C)/C=C\CC(O)/C=C3/C=CC(=C4C(=O)OC2(CC1C)C4=O)OC3 (centres undefined),-77.1% (active)
